target: E3 ubiquitin-protein ligase XIAP (Homo sapiens) (UniProt P98170); assay: small molecules binding XIAP protein – biophysical, small-molecule microarray, fluorescence 635 nm, primary screen (AID 1181); details: higher = more signal;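 also: score merges 667 nm emission and signal to noise over triplicate slides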
Sequence (P98170 whole entry, looked up): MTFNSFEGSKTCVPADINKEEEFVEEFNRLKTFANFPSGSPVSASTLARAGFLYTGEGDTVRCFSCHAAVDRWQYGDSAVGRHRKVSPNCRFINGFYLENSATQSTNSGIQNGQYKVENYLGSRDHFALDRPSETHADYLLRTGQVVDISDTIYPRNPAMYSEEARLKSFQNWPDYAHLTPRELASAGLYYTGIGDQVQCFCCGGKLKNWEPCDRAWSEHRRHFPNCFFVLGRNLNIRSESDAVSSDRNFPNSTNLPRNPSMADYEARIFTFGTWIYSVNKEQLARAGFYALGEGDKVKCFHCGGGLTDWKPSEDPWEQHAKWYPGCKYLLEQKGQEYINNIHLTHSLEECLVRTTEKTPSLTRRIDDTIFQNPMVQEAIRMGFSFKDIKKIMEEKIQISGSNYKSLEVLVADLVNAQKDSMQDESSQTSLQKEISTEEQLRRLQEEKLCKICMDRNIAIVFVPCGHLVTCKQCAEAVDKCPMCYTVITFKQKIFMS

Compound	composite z-score
C[C@@H](c1ccccc1)N1C(=O)[C@H]2[C@H]3[C@H](O)[C@H](O)CC(=NOC[C@@H](O)COCc4ccco4)[C@H]3CC[C@H]2C1=O	-0.102
COc1ccc(O[C@H]2C=C[C@@H](C#Cc3ccccc3)O[C@@H]2CO)cc1	-0.0412
COC(=O)[C@@H]1CC[C@H](C)[C@@H](c2ccc(Br)cc2)N1C[C@@H](O)CN=[N+]=[N-]	-0.0118
CC(C)=CCCC(C)=CCON=C1C[C@@H](O)[C@@H](O)[C@@H]2[C@@H]3C(=O)N(Cc4ccc5c(c4)OCO5)C(=O)[C@@H]3CC[C@@H]12	-0.17

From PubChem BioAssay
